Shown are actives, neighbours in structure and some others; about 3.2% of the full set was active somewhere.
PMP22 txn = modulators of PMP22 gene transcription in S16 Schwann cells; 43,000 compounds, 2% hits; S16 Pmp22-F2sN Schwann cells, FLuc/NLuc coincidence luminescence, 24 h; AID 1508649; Potency, µM (highest dose often 57.5 µM), without a hit: top-dose activity change, negative = inhibition, hits mostly inhibitors; active = clear falling dose curves in both reporters; inconclusive = both reporters move, but less clearly or upward; inactive = either reporter flat; the % is the NLuc reporter signal; also: potency is read from the fitted curve at half-maximal effect; % is scaled to controls: 0 for no effect and ±100 for the full control effect
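Luminescent read-out of sequential FLuc and NLuc signals from a reporter embedded in the Pmp22 3' UTR of S16 Schwann cells, taken after 24 h compound exposure at 37C; compounds reducing both signals score as inhibitors of expression.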
p53null 32C tox = p53 null cell cytotoxicity, permissive temperature; AID 903; 55,000 compounds, 0.62% hits; H1299-neo p53 null cells, ATP luminescence, 24 h, 32C; Potency, µM (series often up to 46.1 µM), for the others: at the highest dose activity change, negative = cytotoxicity, hits mostly cytotoxic;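 also: potency is read from the fitted curve at half-maximal effect; 0% = DMSO only and -100% = full killing by 100 µM tamoxifen; nearly all actives have a fitted effect of over 55% in size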
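Cytotoxicity: H1299-neo (no p53), 32C, 24 h treatment. Concentrations up to 46 uM. Readout cellular ATP, luminescence. Normalization to DMSO basal and tamoxifen 100 uM maximal kill.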
S16 viability = cytotoxicity in S16 Pmp22-F2sN Schwann cells; Potency, µM (titrated, usually from 57.5 µM), for the others: top-dose activity change, negative = cytotoxicity, most hits filed as cytotoxic; 43,000 compounds, 0.48% hits; AID 1508642; S16 Pmp22-F2sN Schwann cells viability, CellTiter-Glo, 24 h; also: potency is read from the fitted curve at half-maximal effect; % is scaled to controls: 0 for no effect and ±100 for the full control effect; nearly all actives have a fitted effect of over 65% in size
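Used to flag compounds lowering reporter output through toxicity, this quantitative HTS measures ATP-based CellTiter-Glo luminescence in S16 Pmp22-F2sN Schwann cells after 24 h compound exposure at 37C.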
mTORC1 inh = reduces mTORC1 signaling in Tsc2 and p53 null MEF cells. Tsc2-/- p53-/- MEF, phospho-rpS6 immunofluorescence/PI, 24 h. Potency, µM (doses to about 38.3 µM), for the others: at the highest dose activity change, negative = inhibition, most hits filed as inhibitors. 44,000 compounds, 0.78% hits;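 also: potency is read from the fitted curve at half-maximal effect; plate controls were DMSO for no effect and rapamycin for full effect; nearly all actives have a fitted effect of over 50% in size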
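Tsc2-/-, p53-/- mouse embryonic fibroblasts (empty-vector line) exposed to compound 24 hrs at 37 C, fixed, immunostained for phospho-rpS6 and counterstained with propidium iodide. Acumen laser scanning gives % positive cells from Alexa 488/PI ratio, thresholded using 7.5 nM rapamycin; PI count gives viability.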
p53null 39C tox = p53 null cell cytotoxicity, nonpermissive temperature | H1299 p53-null (neo) cells, 39C, ATPlite viability, 24 h | AID 904 | 55,000 compounds, 0.97% hits | Potency, µM (series often up to 46.1 µM), without a hit: top-dose activity, negative = cell killing, hits mostly cytotoxic;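 also: potency is read from the fitted curve at half-maximal effect; 0% = DMSO only and -100% = full killing by 100 µM tamoxifen; nearly all actives have a fitted effect of over 50% in size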
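Luminescent ATP signal reported cell survival after H1299 lines (neo, p53 null; or p53 A138V) received up to 46 uM compound and 24 hr incubation at 39C.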
NLuc saturating = inhibits NanoLuc at saturating substrate, PMP22 counter-screen | shares compounds with PMP22 txn | Potency, µM (series often up to 57.5 µM), inactives show at the highest dose activity change, negative = inhibition, actives largely listed as inhibitors | 690 compounds, 4% hits | AID 1508638 | Secreted NLuc enzyme (filtered S16 cell medium), Nano-Glo luminescence; also: potency is read from the fitted curve at half-maximal effect; % is scaled to controls: 0 for no effect and ±100 for the full control effect
NLuc Km ctr = inhibits NanoLuc under Km conditions, PMP22 counter-screen; secreted NLuc enzyme, coelenterazine luminescence, Km conditions; shares compounds with PMP22 txn; 690 compounds, 5% hits; Potency, µM (top dose mostly 57.5 µM), for inactives: at the highest dose activity change, negative = inhibition, most hits filed as inhibitors; also: potency is read from the fitted curve at half-maximal effect; % is scaled to controls: 0 for no effect and ±100 for the full control effect
FLuc counter = firefly luciferase enzyme inhibition artifact for PMP22 screen; shares compounds with PMP22 txn; purified P. pyralis FLuc, luminescence, 10 min; Potency, µM (titrated, usually from 57.5 µM), for the others: top-dose activity, negative = inhibition, hits mostly inhibitors; 690 tested, under 10 active; AID 1508640; also: % of control where 0% means no effect
Target sequence (P08659 whole entry, looked up): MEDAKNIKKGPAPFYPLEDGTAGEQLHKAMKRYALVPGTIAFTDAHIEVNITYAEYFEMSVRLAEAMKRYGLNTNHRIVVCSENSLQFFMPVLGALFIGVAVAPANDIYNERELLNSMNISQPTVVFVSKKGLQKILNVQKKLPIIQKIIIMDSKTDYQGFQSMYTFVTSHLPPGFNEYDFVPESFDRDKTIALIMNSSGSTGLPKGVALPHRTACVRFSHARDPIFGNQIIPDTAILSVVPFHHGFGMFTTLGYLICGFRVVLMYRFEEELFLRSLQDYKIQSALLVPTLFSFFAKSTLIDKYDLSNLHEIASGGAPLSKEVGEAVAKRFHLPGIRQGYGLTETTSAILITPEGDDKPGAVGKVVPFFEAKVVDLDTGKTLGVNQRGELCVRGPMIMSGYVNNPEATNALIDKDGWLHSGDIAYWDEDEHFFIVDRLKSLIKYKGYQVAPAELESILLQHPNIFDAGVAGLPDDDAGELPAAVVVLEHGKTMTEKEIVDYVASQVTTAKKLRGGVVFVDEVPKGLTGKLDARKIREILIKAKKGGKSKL
S16 F2sN tox cnf = confirmation of cytotoxicity in S16 Pmp22-F2sN Schwann cells (luciferase reporters placed in the Pmp22 gene); shares compounds with PMP22 txn; S16 Schwann cells viability, CellTiter-Glo ATP luminescence, 24 h; Potency, µM (top dose mostly 57.5 µM), for inactives: at the top dose activity change, negative = viability loss, usual class: cytotoxic; 690 compounds, 7% hits; AID 1508641; also: potency is read from the fitted curve at half-maximal effect; % is scaled to controls: 0 for no effect and ±100 for the full control effect
PMP22 txn conf = PMP22 transcription modulation, confirmatory; shares compounds with PMP22 txn; S16 Schwann cells Pmp22-F2sN, dual luciferase, 24 h; Potency, µM (top dose mostly 57.5 µM), for the others: top-dose activity change, negative = inhibition, hits mostly inhibitors; 690 compounds, 22% hits; active = clear falling dose curves in both reporters; inconclusive = both reporters move, but less clearly or upward; inactive = either reporter flat; the % is the FLuc reporter signal; also: potency is read from the fitted curve at half-maximal effect
Starred values were filed as active, the others as inactive; ? = inconclusive; . = no result given. Unless noted, calls follow the shape of the dose curve; as a rule, active = well fitted curve in the direction sought with a large enough effect; inconclusive = small, poorly fitted or top-dose-only effect, or another doubt; inactive = no such curve, though single readings can be large; an effect the other way counts as inactive or inconclusive.

SMILES	PMP22 txn	p53null 32C tox	S16 viability	mTORC1 inh	p53null 39C tox	NLuc saturating	NLuc Km ctr	FLuc counter	S16 F2sN tox cnf	PMP22 txn conf
COC(=O)c1ccc(CSc2nc3c([nH]c4ccccc43)c(=O)n2-c2cccc(Cl)c2)o1	18µM*	-1%	13%	-2%	-10%	?	-18%	0%	?	6.1µM*
Cc1ccc(N2C(=O)c3oc4cc(C)c(C)cc4c(=O)c3C2c2cccc(O)c2)nc1 (configuration not stated)	37%	-2%	4%	5%	-14%	.	.	.	.	.
O=C(NCCSc1c(-c2ccccc2)[nH]c2ccccc12)c1ccc(S(=O)(=O)N2CCOCC2)cc1	9.5µM*	19%	-27%	-17%	-10%	-14%	-16%	7%	-20%	-9%
CCOC(=O)c1c(NC(=O)COc2ccc(Br)cc2)sc(C(C)=O)c1C	2.1µM*	-3%	-23%	3%	0%	-3%	3%	-5%	-9%	-6%
Cc1oc(-c2cccc(Cl)c2)nc1CN1CCC(C(=O)NC(C)c2ccccc2)CC1 (configuration not stated)	?	-6%	-10%	0%	-28%	.	.	.	.	.
O=C(c1ccc2c(c1)N(Cc1ccc(Cl)cc1)C(=O)c1ccccc1S2(=O)=O)N1CCN(c2ccccn2)CC1	?	-11%	1%	-6%	-8%	.	.	.	.	.
N#Cc1c(C(F)(F)F)cc(-c2cccs2)nc1SCC(=O)Nc1ccc(Cl)cc1	19µM*	2%	-5%	?	-19%	-4%	3%	-5%	9%	?
Clc1ncnc2scc(C3COc4ccccc4O3)c12 (configuration not stated)	.	-12%	.	.	13%	.	.	.	.	.
Cc1cc(C)c(NS(=O)(=O)c2cc(-c3cnc(C4CC4)o3)ccc2C)c(C)c1	-6%	1%	3%	30%	-6%	.	.	.	.	.
Cc1ccc(C)c(NS(=O)(=O)c2cc3c4c(c2)C(C)C(=O)N4CCC3)c1 (configuration not stated)	13%	-9%	-16%	0%	?	.	.	.	.	.
